Several values for one entry are separate records, joined by “and”; a condition that tells them apart may be missing. Equal values may be shown once. Among all 360,000 compounds or so, about 25,000 (6.9%) were called active. Inconclusive results (about 9%) are left out. This is one part of a sample in which actives are shown more often than they occur. Calls come from the whole dose curve; as a rule, active = well fitted inhibition curve with a large enough effect; inconclusive = small, poorly fitted or top-dose-only effect; inactive = flat fitted curve, though single readings scatter. More than one record can exist for a structure, and the calls need not agree.
Target: Luciferin 4-monooxygenase (Photinus pyralis) (UniProt P08659)
Assay: qHTS profiling assay for firefly luciferase inhibitor/activator using purifed enzyme and Km concentrations of substrates (counterscreen for miR-21 project); note: nearly all actives have a fitted effect of over 55% in size;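 for activity change, negative = inhibition: plate controls were vehicle for no effect and reference inhibitor for full effect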
Conditions: purified FLuc, luminescence inhibition; series mostly up to 57.5 µM; activity change, negative = inhibition: at the top concentration
How it was run: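 Purified P. pyralis luciferase, 10 nM final, with Km-level 10 uM D-luciferin and 10 uM ATP in 50 mM Tris acetate pH 7.5, 10 mM Mg acetate, 0.01% Tween-20, 0.05% BSA; 6-point qHTS titration about 60 µM downward; luminescence read.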
Potency is the fitted concentration of half-maximal effect.

Sequence of Luciferin 4-monooxygenase (Photinus pyralis) (P08659 whole entry, looked up): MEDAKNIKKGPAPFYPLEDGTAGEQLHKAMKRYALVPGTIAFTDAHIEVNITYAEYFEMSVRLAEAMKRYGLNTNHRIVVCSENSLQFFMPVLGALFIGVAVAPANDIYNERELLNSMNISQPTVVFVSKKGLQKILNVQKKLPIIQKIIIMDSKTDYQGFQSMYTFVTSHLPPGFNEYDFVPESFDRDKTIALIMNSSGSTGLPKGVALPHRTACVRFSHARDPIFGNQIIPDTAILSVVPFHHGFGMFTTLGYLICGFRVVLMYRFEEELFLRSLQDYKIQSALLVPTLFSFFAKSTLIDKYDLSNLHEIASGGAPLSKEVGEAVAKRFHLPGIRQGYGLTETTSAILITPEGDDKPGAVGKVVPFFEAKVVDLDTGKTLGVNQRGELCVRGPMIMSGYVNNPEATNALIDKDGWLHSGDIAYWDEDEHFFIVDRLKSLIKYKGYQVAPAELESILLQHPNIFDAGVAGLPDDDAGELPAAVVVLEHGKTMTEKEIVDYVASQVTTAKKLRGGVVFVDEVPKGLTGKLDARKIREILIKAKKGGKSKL

| Compound | activity change, negative = inhibition | Potency |
| --- | --- | --- |
| Cc1cc2nc(NC(=O)c3ccc(S(=O)(=O)N4CCOCC4)cc3)sc2cc1C | 4.43% (inactive) |  |
| N#Cc1ccc(C2N=C(c3ccccc3)NO2)cc1 (stereo unspecified) |  | 10.7 µM (active) |
| Cc1ccc(C(=O)NC(=S)Nc2ccc(N3CCOCC3)cc2)cc1 | -19.7% (inactive) |  |
| O=C(NCC#CCSc1nnc(-c2cccc3ccccc23)o1)c1cccs1 | 1.74% (inactive) |  |
| COc1cccc(NC(=O)CSc2cc(=O)n(C)c3ccc(Cl)cc23)c1 | 0.0415% (inactive) |  |
| Cc1ccc(C)c(NC(=O)CN(C)C(=O)c2ccc3ncsc3c2)c1 | -10.6% (inactive) |  |
| Cc1ccc(NC(=O)CCNC(=O)c2ccc([N+](=O)[O-])cc2)cc1S(=O)(=O)N1CCOCC1 | 4.27% (inactive) |  |
| CC(Sc1nc(-c2ccccc2)cc(C(F)(F)F)n1)C(=O)Nc1ccc2c(c1)OCO2 (stereo unspecified) | 0.268% (inactive) |  |
| Cc1ccc2c(c1)C1CN(C)CCC1N2S(=O)(=O)c1cccc(F)c1 (stereo unspecified) | 3% (inactive) |  |
| C=CCNC(=O)/C(=C\c1cccc([N+](=O)[O-])c1)NC(=O)c1ccccc1 | -1.02% (inactive) |  |
| COc1cccc(C(=O)Nc2cccnc2)c1OC | -16.4% (inactive) |  |
| COc1ccccc1C(=O)Nc1c(C(=O)Nc2ccc(C)cc2)oc2ccccc12 | -0.534% (inactive) |  |
| O=C(CNC(=O)c1ccccc1Br)NNC(=O)c1cccs1 | 2.69% (inactive) |  |
| Cc1ccsc1/C=C1\SC(N2CCOCC2)=NC1=O |  | 10.7 µM (active) |
| CCN(CCCNC(=O)CSc1cc(=O)n(C)c2cc(Cl)ccc12)c1cccc(C)c1 | -14.8% (inactive) |  |
| COc1ccc([N+](=O)[O-])cc1NC(=O)c1ccc(N(Cc2ccccc2C)S(C)(=O)=O)cc1 | -1.17% (inactive) |  |
| O=C(NCc1ccccn1)C1CCN(S(=O)(=O)c2ccc(Br)cc2)CC1 | -0.607% (inactive) |  |
| COc1ccccc1NC(=O)c1ccc(C)s1 |  | 13.5 µM (active) |
| C=CCNc1cnn(-c2ccc(C)cc2)c(=O)c1Cl |  | 15.1 µM (active) |
| COc1ccc(OC)c(S(=O)(=O)Nc2ccccc2F)c1 | 0.251% (inactive) |  |
| O=C(Nc1cc(C(F)(F)F)ccc1Cl)c1cc2nc3c(c(C(F)(F)F)n2n1)CCCC3 |  | 2.69 µM (active) |
| COc1ccc2oc(=O)c(C(=O)N3CCN(c4ccccc4F)CC3)cc2c1 | -1.22% (inactive) |  |
| O=S(=O)(Nc1ccc(-c2ccc(N3CCOCC3)nn2)cc1)c1cc(Cl)ccc1Cl |  | 23.9 µM (active) |
| CN1C2CCC1/C(=C\c1ccccc1Cl)C(=O)/C2=C\c1ccccc1Cl | 0.824% (inactive) |  |
| O=C(Cn1c(=O)sc2ccccc21)Nc1nc2c(s1)CCCC2 | -4.24% (inactive) |  |
| COc1ccc(N2CCN(CCNC(=O)c3nnc(Cc4c(F)cccc4Cl)o3)CC2)cc1 | 4.25% (inactive) |  |

| Compound | activity change, negative = inhibition | Potency |
| --- | --- | --- |
| COc1ccccc1NC(=O)c1oc2ccccc2c1NC(=O)C(C)C | -2.09% (inactive) |  |
| CCCCN(C)c1nnc(NC(=O)Nc2ccc(Br)c(C)c2)s1 | -7% (inactive) |  |
| O=C(COc1ccccc1)NCc1ccc2c(c1)CCN2C(=O)c1ccc(F)cc1 | -19.4% (inactive) |  |
| C=CCNC(=S)N1CCN(CCN=Cc2c(C)[nH]n(-c3ccc([N+](=O)[O-])cc3)c2=O)CC1 | -6.74% (inactive) |  |
| O=C(Cn1ncc2c3ccccc3n(Cc3ccccc3)c2c1=O)NCCCN1CCOCC1 | 1.27% (inactive) |  |
| CC(C)CN(Cc1c(O)ccc2c(=O)c(-c3ccccc3)coc12)CC(C)C | 4.11% (inactive) |  |
| O=C(NCCc1c[nH]c2ccccc12)C1CCN(Cc2ccc(Br)cc2)CC1 | -0.302% (inactive) |  |
| O=C(CSc1ccccc1)Nc1ccc(C(=O)Nc2cccc(O)c2)cc1 | -19.6% (inactive) |  |
| COc1ccccc1N1CCN(C(=O)c2cn(-c3ccccc3)nc2-c2cccnc2)CC1 |  | 9.53 µM (active) |
| Cc1csc2nc(COC(=O)c3ccc(NC(=O)COc4ccccc4F)cc3)cc(=O)n12 | 1.55% (inactive) |  |
| O=C(Nc1ccc(Cl)cc1)Nc1nnc(/C=C/c2ccccc2)s1 | -2.18% (inactive) |  |
| Cc1cccc(-c2oc3ccc(-c4ccc5c(c4)OCO5)cc3c2C#Cc2cncn2C)c1 | -28% (inactive) |  |
| Cc1ccc2nc(SCC(=O)NC3CCCC3)[nH]c2c1 | 5.01% (inactive) |  |
| CCOC(=O)c1c(C)[nH]c(C(=O)OCC(=O)N2CCCC2=O)c1C |  | 12 µM (active) |
| CCCCN(C)CCCNC(=O)CN1N=C(c2ccc(OC)cc2)CCC1=O | 2.79% (inactive) |  |
| Cc1ccc(-c2cn3c(n2)sc2cc(C(=O)NCc4cccs4)ccc23)c(C)c1 | 0.0935% (inactive) |  |
| COc1ccc(C2=CC(c3ccccc3Cl)n3nc(-c4ccc(Cl)cc4)nc3N2)cc1 (stereo unspecified) | -4.89% (inactive) |  |
| CCc1ccc(CNC(=O)C2CCCN(c3nc4ccccc4o3)C2)cc1 (stereo unspecified) | 3.01% (inactive) |  |
| O=C(CCN1C(=O)c2ccncc2C1=O)Nc1ccc2c(c1)OCCO2 | 0.0538% (inactive) |  |
| CCOCCCN(C(=O)Cn1nnc(-c2ccc(OC)c(OC)c2)n1)C(CC)C(=O)NC1CCCC1 (stereo unspecified) | -2.8% (inactive) |  |
| Cc1ccc2nc(CN3CCN(S(=O)(=O)c4ccc(C)c(C)c4)CC3)oc2c1 | -1.02% (inactive) |  |
| O=C(Nc1nc2c(s1)CCCC2)c1ccccc1F |  | 0.338 µM (active) |
| O=C(Cc1cccs1)Nc1nnc(C2CC2)s1 | -10.2% (inactive) |  |
| COC(=O)c1c(NC(C)=O)sc(C(=O)Nc2ccccc2OC)c1C | -3.92% (inactive) |  |
| O=C(Nc1ccncc1)c1c(F)cccc1F | -3.22% (inactive) |  |
| COc1cccc(N2CC(NC(=O)/C=C\c3ccccc3)CC2=O)c1 (stereo unspecified) | 1.08% (inactive) |  |

| Compound | activity change, negative = inhibition | Potency |
| --- | --- | --- |
| O=C(CCc1nc(CN2CCN(S(=O)(=O)c3ccc(Cl)cc3)CC2)no1)N1CCCCC1 | -5.93% (inactive) |  |
| C[C@@H]1C[C@@H]2O[C@H]2/C=C\C=C\C(=O)Cc2c(Cl)c(O)cc(O)c2C(=O)O1 | -3.44% (inactive) |  |
| O=C(Nc1ccc(C(F)(F)F)cc1)c1cccc(-n2cnnn2)c1 | -11.7% (inactive) |  |
| O=c1c(Cl)c(NC2CC2)cnn1-c1ccccc1 | 3.08% (inactive) |  |
| Cc1cccc(C(=O)Nc2ccc(-c3nc4ncccc4o3)cc2C)c1 | -1.32% (inactive) |  |
| COC(=O)[C@H](C)NC(=O)Nc1ccc(OC(F)(F)F)cc1 | 0.295% (inactive) |  |
| O=C(CNC(=O)OCc1ccccc1)NC1CCCCNC1=O (stereo unspecified) | -1.31% (inactive) |  |
| CCN(CC)S(=O)(=O)c1ccc2c(c1)nc(CN(C)C(=O)Nc1ccc(Cl)cc1)n2C | -19.2% (inactive) |  |
| Cn1c(=O)c2c(-c3cccc(Br)c3)c(C#N)c(N)nc2n(C)c1=O | -1.7% (inactive) |  |
| Cc1ccc(-n2c(C)cc(C(=O)CN3C(=O)C(=O)N(C4CCCC4)C3=O)c2C)cc1 | -14.7% (inactive) |  |
| CN1CCN(CCNC(=O)Nc2ccccc2[N+](=O)[O-])CC1 | -1.04% (inactive) |  |
| Cc1ccc(F)cc1S(=O)(=O)Nc1cccc(C(=O)N2CCCC(C(N)=O)C2)c1 (stereo unspecified) | 1.32% (inactive) |  |
| CCc1ccc2oc(-c3ccc(C)c(NC(=O)/C=C/c4ccco4)c3)nc2c1 |  | 3.01 µM (active) |
| O=C(CC1Oc2ccccc2NC1=O)NCc1ccc(F)cc1 (stereo unspecified) | -1.72% (inactive) |  |
| C/C(=N\NC(=O)c1ccoc1C)c1ccccc1O |  | 15.1 µM (active) |
| CCc1nnc(SCC(=O)Nc2cc(OC)ccc2OC)nc1CC | 0.467% (inactive) |  |
| COc1cccc(N(CC(=O)NC2CCCC2)C(=O)CCCC(=O)Nc2ccccn2)c1 | 0.401% (inactive) |  |
| COc1ccc(CCC(=O)N2CCN(S(=O)(=O)c3ccc(OC)cc3)CC2)cc1 | 0.133% (inactive) |  |
| Cc1cc(NC(=O)COc2ccccc2C#N)no1 |  | 12 µM (active) |
| O=C(NC1CC(=O)N(c2ccc(Cl)cc2)C1)C1CCCC1 (stereo unspecified) | -5.39% (inactive) |  |
| COc1ccc(-n2cnc3cc(NCc4ccco4)ccc32)cc1 |  | 7.57 µM (active) |
| Cc1cccc(NC(=O)CSc2nnc(CNC(=O)c3cccc(C)c3)n2-c2ccccc2)c1 | -10.2% (inactive) |  |
| O=C(OCC(=O)N1CCCC1=O)c1cc(S(=O)(=O)N2CCOCC2)ccc1Cl | -1.01% (inactive) |  |
| Cc1ccc(NC(=O)C(=O)NCC(c2cccnc2)N2CCOCC2)cc1 (stereo unspecified) | -1.67% (inactive) |  |
| COc1ccc(NS(=O)(=O)c2ccc(C)c(C(=O)NNC(=O)c3csc(N4CCOCC4)n3)c2)cc1 | -19.7% (inactive) |  |
| CCOc1cc(/C=C2/C(=N)N3OC(C)=CC3=NC2=O)ccc1OC | -0.423% (inactive) |  |

| Compound | activity change, negative = inhibition | Potency |
| --- | --- | --- |
| CCn1c(CNC(=O)C23CC4CC(CC(C4)C2)C3)nnc1SCC(=O)Nc1ccc(OC)cc1 | 2.85% (inactive) |  |
| CC(=O)Nc1cccc(Nc2nc(-c3cccs3)nc3ccccc23)c1 |  | 23.9 µM (active) |
| O=C(Nc1nnc(S(=O)(=O)N2CCCCCC2)s1)c1cccc(Br)c1 |  | inactive and 26.9 µM (active) |
| O=C1OC2(CCCCC2)CC2=C1C1O[C@](c3ccsc3)(Cc3ccccc31)O2 | -0.717% [at 11.5 µM] (inactive) |  |
| CC(=O)NC(CC(=O)Nc1cccc(S(=O)(=O)N2CCCC2)c1)c1ccccc1 (stereo unspecified) | -3.53% (inactive) |  |
| O=C(Cc1cc(=O)[nH][nH]1)N/N=C/c1ccccc1[N+](=O)[O-] | 2.61% (inactive) |  |
| CC(C)C(=O)Nc1ccc2c(c1)oc1ccccc12 |  | 2.69 µM (active) |
| C/C(=N/OC(=O)c1ccc(Br)cc1)c1ccc(C)cc1 |  | 6.75 µM (active) |
| Cc1ccc(Cn2ccc(NC(=O)C3C4CCC(C4)C3C(=O)O)n2)cc1 (stereo unspecified) | -2.09% (inactive) |  |
| COc1ccc(C(=O)OCC(=O)Nc2ccc3[nH]c(=O)[nH]c3c2)c(OC)c1OC | 0.847% (inactive) |  |
| NC(=O)C1CCN(C(=O)c2cn(-c3ccccc3)nc2-c2cccnc2)CC1 | -10.3% (inactive) |  |
| Cc1ccccc1N/N=C/c1ccc(N2CCOCC2)cc1 |  | 10.7 µM (active) |
| O=C(NCCc1ccc(F)cc1)c1ccc2nccnc2c1 |  | 8.49 µM (active) |
| COc1ccc(CNc2nc(-c3ccc(Cl)cc3)nn2C(=O)c2ccccc2)cc1 | -0.962% (inactive) |  |
| COc1ccccc1NC(=O)C1=C(C)Nc2nc(SCC(=O)c3ccc(C)cc3)nn2C1c1ccccc1C (stereo unspecified) | 5.07% (inactive) |  |
| O=C(Nc1ccc2c(c1)OCCO2)C1CCCN(c2ncccn2)C1 (stereo unspecified) |  | 0.953 µM (active) |
| COc1ccccc1-c1noc(CSc2nnc(-c3ccccc3)n2-c2ccc(C)c(C)c2)n1 | -0.724% (inactive) |  |
| O=C(c1c(Cl)cccc1Cl)N1CCN(c2cccc3[nH]ccc23)CC1 | -2.83% (inactive) |  |
| Cc1cc2ccccc2n1CCC(=O)O | 0.677% (inactive) |  |
| COc1ccc(OC)c(-c2noc(N3CCN(c4cc(Cl)ccc4C)CC3)n2)c1 | 2.18% (inactive) |  |
| O=C1N=C(N2CCOCC2)CS1 | -0.301% (inactive) |  |
| Cc1nc(CNS(=O)(=O)c2ccc(Oc3ccccc3)cc2)cs1 | -1.6% (inactive) |  |
| COCCN1C(=O)C(=O)/C(=C(/O)c2ccc(S(=O)(=O)N3CCOCC3)cc2)C1c1ccc(O)c(OC)c1 (stereo unspecified) |  | inactive |
